PKM2 act = activators of human pyruvate kinase M2 | P14618 | purified PKM2, Kinase-Glo ATP luminescence, activation; response scale: 0% is enzyme alone, no compound | Potency, µM (series often up to 57.5 µM), for inactives: at the top dose activation, hits mostly activators | actives 0.34% (n = 260,000) | AID 1631; also: % is scaled to controls: 0 for no effect and ±100 for the full control effect; nearly all actives have a fitted effect of over 55% in size
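hPK-M2, >95% pure; 0.1 mM ADP / 0.5 mM PEP final; imidazole pH7.2 buffer w/ 7 mM MgCl2, 50 mM KCl; 1 h RT; Kinase-Glo lum. Intermediate enzyme activity for dual inhibitor/activator qHTS.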
GLS inh = blocks human kidney-isoform glutaminase activity. actives 0.21% (n = 410,000). GLS enzymatic activity, qHTS titration. Potency, µM (doses to about 45.5 µM), for inactives: at the highest dose activity change, negative = inhibition, usual class: inhibitors; also: % is scaled to controls: 0 for no effect and ±100 for the full control effect
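hKGA; 45 mM KH2PO4 pH 8.2 + 0.02% Tween-20; cpd via pin tool; 1 mM Gln soln; GluOx/HRP/Amplex Red; RT 30 min; fluor. t0 & final.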
GCN5L2 inh = GCN5L2 (KAT2A) acetyltransferase inhibition. GCN5L2 HAT assay, ThioGlo1 CoA-SH fluorescence. Potency, µM (titrated, usually from 58.9 µM), inactives show at the highest dose activity change, negative = inhibition, most hits filed as inhibitors. actives 0.21% (n = 390,000). AID 504327; also: % is scaled to controls: 0 for no effect and ±100 for the full control effect
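Enzyme at 20nM final was mixed with library compounds for 15 min at room temperature. Peptide H3(1-25) at 75uM, acetyl-CoA at 70uM and ThioGlo1 at 50uM were then added. Plates were read immediately and after 20 min (Ex340nm/Em540nm).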
VDR inhibitor = vitamin D3 receptor (human) inhibition. actives 0.93% (n = 400,000). VDR-SRC2-3 peptide fluorescence polarization, 2 h. Potency, µM, without a hit: max response, negative = inhibition, most hits filed as inhibitors. P11473; also: % is scaled to controls: 0 for no effect and ±100 for the full control effect
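Fluorescence polarization assay of small-molecule disruption of VDR binding to coregulator peptide SRC2-3. Compounds and controls pin-transferred, then read after 2 h incubation at ambient room temperature.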
Mito fusion act = inhibitors of mitochondrial division or activators of mitochondrial fusion; S. cerevisiae fusion-defective mutant growth rescue, CellTiterGlo 48 h; Potency, µM (highest dose often 46.1 µM), inactives show top-dose growth rescue (activation), actives largely listed as activators; actives 0.23% (n = 320,000); also: % of control where 0% means no effect; nearly all actives have a fitted effect of over 45% in size
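Luminescent cell viability in 1536-well qHTS format served as the measure of rescued growth in ts fusion-mutant S. cerevisiae cultured on non-fermentable YPEG for 48 hours at 37C.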
PLK1 PBD block = PLK1 (human) polo-box domain binding inhibition; Plk1 PBD binding of FITC phosphopeptide, fluorescence polarization; Potency, µM, for the others: max response, negative = inhibition, usual class: inhibitors; actives 2.8% (n = 360,000); AID 720504; also: series mostly up to about 57 µM; % is scaled to controls: 0 for no effect and ±100 for the full control effect; nearly all actives have a fitted effect of over 65% in size
Target sequence (P53350 whole entry, looked up, the tested form may be a part): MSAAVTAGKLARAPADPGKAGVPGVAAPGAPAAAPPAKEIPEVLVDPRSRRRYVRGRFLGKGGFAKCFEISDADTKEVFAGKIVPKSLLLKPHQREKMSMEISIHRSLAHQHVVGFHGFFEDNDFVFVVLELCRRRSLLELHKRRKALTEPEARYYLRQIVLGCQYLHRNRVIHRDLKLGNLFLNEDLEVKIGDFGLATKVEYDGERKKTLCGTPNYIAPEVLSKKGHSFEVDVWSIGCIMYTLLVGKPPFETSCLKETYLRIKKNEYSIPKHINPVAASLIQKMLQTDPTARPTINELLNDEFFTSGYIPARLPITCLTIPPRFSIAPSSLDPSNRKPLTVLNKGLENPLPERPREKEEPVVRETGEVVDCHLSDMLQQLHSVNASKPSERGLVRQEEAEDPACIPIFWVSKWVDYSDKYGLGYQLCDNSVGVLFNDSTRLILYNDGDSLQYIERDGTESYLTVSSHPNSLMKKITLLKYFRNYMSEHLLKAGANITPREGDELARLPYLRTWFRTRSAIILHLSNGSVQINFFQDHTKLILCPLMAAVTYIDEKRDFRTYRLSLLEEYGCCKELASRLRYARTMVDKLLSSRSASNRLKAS
Numbers without * were called inactive; ? = inconclusive; . = no result shown; [ ] = another dose, or the depositor's remark. Only some compounds are listed: those with a hit (about 3.4% of all), similar ones and a draw of the others. Calls follow the shape of the dose curve; as a rule, active = well fitted curve in the direction sought with a large enough effect; inconclusive = small, poorly fitted or top-dose-only effect, or another doubt; inactive = no such curve, though single readings can be large; an effect the other way counts as inactive or inconclusive. Potency is read from the fitted curve at half-maximal effect.

SMILES | PKM2 act | GLS inh | GCN5L2 inh | VDR inhibitor | Mito fusion act | PLK1 PBD block
Cc1nc(NC2CCCCC2)c2nc(-c3ccccc3)n(CCCN3CCOCC3)c2n1 | 0% | . | . | . | . | .
CCN(CC)S(=O)(=O)c1ccc(NC2=NS(=O)(=O)c3ccccc32)cc1 | -5% | -5% | -1% | 9% | -3% | 1%
COc1ccc(OC)c(-c2csc(N(CC3CCCO3)C(=O)C3CCCCC3)n2)c1 (stereo unspecified) | 7% | -6% | -8% | ? | 27% | 17µM*
c1ccc(OCc2nnc3n2N=C(c2ccccc2)CS3)cc1 | -15% | 3% | ? | ? | 8% | 7.5µM*
COc1ccc(C2C(C(=O)O)CCC(=O)N2c2ccc(C)cc2)cc1OC (stereo unspecified) | 1% | 0% | 8% | 2% | 7% | -15%
NC(=O)c1cc(NC(=O)CCNS(=O)(=O)c2cccc(C(F)(F)F)c2)cc(C(N)=O)c1 | 3% | 8% | -2% | -10% | -2% | -14%
COc1ccc(C(=O)N(Cc2ccccc2)Cc2ccc(OC)c(COc3ccc(NC(C)=O)cc3)c2)cc1 | . | . | . | -10% | . | .
Cc1ccc(/C=C/C2=Cc3c(sc(NC(=O)CSc4n[nH]c(N)n4)c3C#N)C(C)(C)C2)o1 | 4.5µM* | . | -22% | . | -3% | .
Cc1ccc(S(=O)(=O)N(C)CC(=O)OCC(=O)NC(=O)Nc2ccc3c(c2)OCCO3)cc1 | 7% | 19% | -8% | ? | -5% | 27µM*
CC1(c2nnc(-c3ccncc3)o2)CC(c2cccc(Cl)c2)=NO1 (stereo unspecified) | . | 7% | . | 10% | . | -6%
CC1CCC/C(=N/Nc2nc3ccccc3s2)C1 (stereo unspecified) | 4% | 4% | -9% | -6% | -5% | 30µM*
Oc1ccc(Cl)cc1-c1cc(-c2ccco2)[nH]n1 | -1% | ? | 2% | -14% | 1% | 5.3µM*
CCn1c(SCc2ccc(Cl)cc2)nnc1-c1ccccc1 | 0% | 0% | 1% | -19% | 0% | 27µM*
CCn1nnnc1NCc1ccc(N2CCCC2)cc1 | 6% | 3% | -8% | ? | 2% | 3.8µM*
C/C(=C\C(=O)c1c(O)cc(C)oc1=O)N(C)C | 6% | 13% | -3% | 5% | 4% | 30µM*
O=C(CCSC1=NCCCN1)c1ccc(F)cc1 | . | 35% | . | 71µM* | . | ?
CC(NC(=O)Cn1nc(C(=O)O)c2ccccc2c1=O)c1ccccc1 (stereo unspecified) | -18% | 1% | 3% | -15% | 5% | 30µM*
CC(=O)c1ccc(NC(=O)C(Cc2ccccc2)n2cccc2)cc1 (stereo unspecified) | 7% | ? | -7% | ? | -3% | 13µM*
O=C(CN1C(=O)COc2ccc(Cl)cc21)Nc1ccccn1 | 5% | 2% | 0% | ? | 5% | -7%
Cc1cnc(C(=O)OCc2nc3ccsc3c(=O)[nH]2)cn1 | . | 14µM* | -13% | -8% | 0% | -26%
Cc1nn(-c2ccc(F)cc2)c(Cl)c1/C=N/NC(=O)c1cccs1 | 5% | 0% | -3% | -3% | -4% | 0%
CCOC(=O)c1ccc(NC(=O)CSc2nc3sc(C(=O)O)c(C)c3c(=O)[nH]2)cc1 | -22% | 16% | -2% | 8% | 12% | -5%
CC(=O)OC1CC[C@@]2(C)C(=CC[C@H]3[C@@H]4CC[C@H](C(C)=O)[C@@]4(C)CC[C@@H]32)C1 (stereo partly specified) | . | . | -11% | 11% | . | .
O=C(CC1SC(=O)N(c2ccccc2)C1=O)Nc1ccc(Br)cc1 (stereo unspecified) | 1% | ? | -16% | 35µM* | 0% | ?
Cc1ccc(Cn2c(N/N=C/c3ccncc3)nc3c2c(=O)n(C)c(=O)n3C)cc1 | 7% | ? | -5% | 9% | 5% | 5%
COc1ccc(C(=O)Oc2ccc3c(-c4ccc(OC)cc4)cc(=O)oc3c2)cc1 | . | . | . | 0% | . | .
O=S(=O)(O)c1cc(Cl)cc(N=Nc2ccc(O)cc2O)c1O | . | 7% | . | ? | . | ?
CCCCNc1nc(C)nc2c1nc(-c1ccccc1)n2CC(C)(C)CN(C)C | -9% | . | . | . | . | .
